Results as given in PubChem BioAssay (EPA / NIEHS).
Inconclusive results are not listed. Calls of active or inactive are those of the source. The calls were made as follows, unless noted: active = hit-call score of the fitted dose curve at least 0.9, where 1 is the maximum; inactive = score below 0.9.

What was measured:
[1] = CCTE_Shafer_MEA_acute_burst_percentage_mean: CCTE's Neural Acute Assay for Percentage of Spikes in a Burst, Shafer Lab (AID 2284017);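 as to AC50: curve fitted for loss of signal so potency reflects decreased burst percentage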
Procedure, shortened: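 Well-level mean burst percentage from a 40-min recording after compound (0.03-40 uM) expressed as percent change from a 40-min baseline at 37C. Cultures: primary rat cortical neurons on MEA, dosed on DIV 13 or 15; fitted downward relative to DMSO.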

[2] = CCTE_Shafer_MEA_acute_per_network_burst_spike_number_mean: CCTE's Neural Acute Assay for Average Number of Spikes in a Network Burst, Shafer Lab (AID 2284019);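 as to AC50: curve fitted for loss of signal so actives reduce spikes per network burst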
Procedure, shortened: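 Primary rat cortical neurons on 16-electrode MEA wells, DIV 13 or 15, 37 C; 40-min baseline then 40-min recording with compound (0.03-40 uM). Spikes per network burst (total spikes/number of bursts) expressed as percent change from baseline, DMSO reference.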

[3] = CCTE_Shafer_MEA_acute_per_network_burst_spike_number_std: CCTE's Neural Acute Assay for Standard Deviation of Number of Spikes in a Network Burst, Shafer Lab (AID 2284020);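 also: fitted for decrease in spike-number SD versus DMSO so actives lower it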
Procedure, shortened: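 Primary rat cortical neurons on 48-well MEAs (16 electrodes/well) recorded at DIV 13 or 15: 40-min baseline, then 40 min with compound (0.03-40 uM), 37 C. Value is percent change in SD of spikes per network burst, relative to DMSO.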

[4] = CCTE_Shafer_MEA_acute_per_network_burst_electrodes_number_mean: CCTE's Neural Acute Assay for Mean Number of Electrodes in a Network Burst, Shafer Lab (AID 2284021);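 also: curves fitted for decreases only so hits reduce electrodes per burst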
Procedure, shortened: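 Rat primary cortical neurons on 16-electrode MEA wells were recorded 40 min at baseline on DIV 13 or 15, then 40 min after compound (0.03-40 uM), at 37 C. Value is percent change per well, fitted in loss direction versus DMSO.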

[5] = CCTE_Shafer_MEA_acute_cross_correlation_area: CCTE's Neural Acute Assay for Area of Cross Correlation, Shafer Lab (AID 2284024);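 also: area under pooled inter-electrode spike cross-correlation near zero lag as percent change from own baseline; curves fitted for loss of cross-correlation area so actives lower synchrony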
Procedure, shortened: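 Primary rat cortical neurons on 48-well MEA plates (16 electrodes/well) were recorded 40 min at baseline on DIV 13 or 15, then 40 min with compound (0.03-40 uM) at 37 C; cross-correlation area expressed as percent change from baseline.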

[6] = CCTE_Shafer_MEA_acute_cross_correlation_HWHM: CCTE's Neural Acute Assay for Cross Correlation at Half Width at Half Maximum, Shafer Lab (AID 2284026);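 also: percent change per well from pre-dose baseline in spike cross-correlogram half width; hits are a decrease in cross-correlogram half width relative to DMSO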
Procedure, shortened: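 Primary rat cortical neurons on 16-electrode MEA wells; 40-min baseline on DIV 13 or 15, then 40-min recording with compound (0.03-40 uM) at 37 C. HWHM of spike cross-correlogram expressed as percent change from baseline per well, DMSO reference.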

[7] = CCTE_Shafer_MEA_acute_synchrony_index: CCTE's Neural Acute Assay for Synchrony, Shafer Lab (AID 2284027);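 also: fitted for loss of signal so actives lower synchrony relative to DMSO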
Procedure, shortened: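 Readout is percent change in the unitless network synchrony index (0 low, 1 high) between a 40-min baseline and a 40-min recording in compound. Cultures were primary rat cortical neurons on MEAs, treated at 0.03-40 uM on DIV 13 or 15.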

[8] = CCTE_Deisenroth_AIME_384WELL_CTox_Active: Cytotoxicity Assessment (CTOX) in CCTE's 384-well Estrogen Receptor Transactivation Assay with AIME metabolic competence (metabolism positive), Deisenroth Lab (AID 2284037; active = hit-call score of the fitted dose curve at least 0.9, where 1 is the maximum;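 also: activity means signal loss indicating cell death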)
Procedure, shortened: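 VM7Luc4E2 breast cells received medium pre-incubated 2 h with chemical over alginate microspheres holding induced male Sprague Dawley rat liver S9; viability read 24 h later by protease-substrate fluorescence. Loss of signal, bidirectional fit, 0.002–200 uM.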

[9] = CCTE_Deisenroth_AIME_384WELL_CTox_Inactive: Cytotoxicity Assessment (CTOX) in CCTE's 384-well Estrogen Receptor Transactivation Assay without AIME metabolic competence (metabolism negative), Deisenroth Lab (AID 2284039; active = hit-call score of the fitted dose curve at least 0.9, where 1 is the maximum;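 also: cell viability via live-cell protease substrate cleaved to fluorescent probe; cells exposed 24 h to medium preincubated 2 h with alginate-water beads without S9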)
Procedure, shortened: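 Fluorescent protease-substrate viability readout after 24 h exposure of VM7Luc4E2 cells to conditioned medium. Chemicals (0.002–200 uM) first sat 2 h over alginate-water beads, no S9. Data fitted bidirectionally, loss of signal meaning viability loss.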

[10] = CCTE_Shafer_MEA_dev_firing_rate_mean: CCTE's Neural Network Formation Assay for Mean Firing Rate, Shafer Lab (AID 2284031);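 also: curve fitted for loss of firing so AC50 reflects decreased mean firing rate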
Procedure, shortened: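 Rat primary cortical neurons were seeded on multielectrode arrays and treated from plating through day 12, with redosing at each feed. Spontaneous spiking was recorded four times; mean firing rate AUC was fitted downward against DMSO.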

[11] = CCTE_Shafer_MEA_dev_per_burst_spike_percent: CCTE's Neural Network Formation Assay for Percent of Spikes in a Burst, Shafer Lab (AID 2284032);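 also: fitted as a decrease in burst spike percentage below DMSO baseline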
Procedure, shortened: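 Rat primary cortical neurons on 16-electrode MEA wells, dosed from plating day 0 for 12 days with renewal on DIV 5 and 9; spikes-in-bursts percentage averaged over bursting electrodes, collapsed as AUC across days 5, 7, 9, 12; loss direction versus DMSO.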

[12] = CCTE_Shafer_MEA_dev_active_electrodes_number: CCTE's Neural Network Formation Assay for Number of Active Electrodes, Shafer Lab (AID 2284040; active = hit-call score of the fitted dose curve at least 0.9, where 1 is the maximum;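 also: potency for loss of active electrodes versus DMSO so lower counts are hits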)
Procedure, shortened: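 Primary rat cortical neurons on 16-electrode MEA wells, exposed from day 0 through day 12 with compound renewed at DIV 5 and 9 feeds. Active electrodes (mean firing ≥5 spikes/min) counted at DIV 5, 7, 9, 12; trapezoidal AUC across days, loss-of-signal versus DMSO.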

[13] = CCTE_Shafer_MEA_dev_burst_rate: CCTE's Neural Network Formation Assay for Burst Rate, Shafer Lab (AID 2284042);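 also: potency for loss of burst rate below DMSO control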
Procedure, shortened: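 Exposure ran continuously over 12 days of network development in rat cortical cultures, with compound refreshed during full media changes on DIV 5 and 9. Single-electrode bursts per recording time, well-mean over active electrodes, trapezoidal AUC across days 5–12, fitted downward relative to DMSO.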

[14] = CCTE_Shafer_MEA_dev_bursting_electrodes_number: CCTE's Neural Network Formation Assay for Number of Bursting Electrodes, Shafer Lab (AID 2284043; active = hit-call score of the fitted dose curve at least 0.9, where 1 is the maximum;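 also: potency is for loss of bursting electrodes relative to DMSO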)
Procedure, shortened: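 Primary rat cortical neurons were cultured on PEI-coated 48-well MEA plates (16 electrodes/well) and exposed from plating through day 12, with compound renewed at feeds on DIV 5 and 9. Electrodes bursting ≥1 per 2 min were counted on DIV 5, 7, 9, 12; trapezoidal AUC taken.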

[15] = molecular target: Estrogen receptor (Homo sapiens) (UniProt P03372); assay: CCTE_Deisenroth_AIME_384WELL_LUC_Active: CCTE's 384-well Estrogen Receptor Transactivation Assay with AIME metabolic competence (ERTA luciferase; metabolism positive), Deisenroth Lab (AID 2284030; active = hit-call score of the fitted dose curve at least 0.9, where 1 is the maximum)
Estrogen receptor (Homo sapiens), sequence (P03372 whole entry, looked up): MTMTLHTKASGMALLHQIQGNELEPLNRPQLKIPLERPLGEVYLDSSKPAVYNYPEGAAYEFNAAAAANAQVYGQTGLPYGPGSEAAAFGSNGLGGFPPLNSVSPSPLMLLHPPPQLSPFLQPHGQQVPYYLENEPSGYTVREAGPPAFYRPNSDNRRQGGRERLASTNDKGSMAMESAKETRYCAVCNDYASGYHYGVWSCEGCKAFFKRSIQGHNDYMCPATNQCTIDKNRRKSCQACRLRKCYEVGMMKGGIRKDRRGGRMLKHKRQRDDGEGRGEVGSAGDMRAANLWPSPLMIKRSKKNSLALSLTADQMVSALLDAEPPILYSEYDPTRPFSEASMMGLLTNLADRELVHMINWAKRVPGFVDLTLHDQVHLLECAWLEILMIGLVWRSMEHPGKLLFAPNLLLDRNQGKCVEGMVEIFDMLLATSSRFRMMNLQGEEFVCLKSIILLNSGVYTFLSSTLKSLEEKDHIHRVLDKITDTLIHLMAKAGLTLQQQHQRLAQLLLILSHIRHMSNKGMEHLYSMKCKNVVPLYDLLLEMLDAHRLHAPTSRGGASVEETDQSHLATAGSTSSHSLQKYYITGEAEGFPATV
Procedure, shortened: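 Test chemicals (10-point series, 0.002 - 200 uM) were preincubated 2 hours with alginate-immobilized phenobarbital/beta-naphthoflavone-induced male Sprague Dawley rat liver S9; conditioned medium then went onto VM7Luc4E2 breast cells for 24 hour. Luciferase gain-of-signal fitted relative to 17beta-estradiol.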

[16] = molecular target: Estrogen receptor (Homo sapiens) (UniProt P03372); assay: CCTE_Deisenroth_AIME_384WELL_LUC_Inactive: CCTE's 384-well Estrogen Receptor Transactivation Assay without AIME metabolic competence (ERTA luciferase; metabolism negative), Deisenroth Lab (AID 2284038; active = hit-call score of the fitted dose curve at least 0.9, where 1 is the maximum;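 also: hits raise estrogen receptor luciferase signal so potencies reflect agonists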)
Procedure, shortened: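 Metabolism-negative mode: chemicals (10-point, 0.002–200 uM) held 2 h with alginate-water microspheres, then conditioned medium applied to VM7Luc4E2 cells for 24 h. Luciferase induction referenced to 17beta-estradiol.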

[17] = CCTE_Deisenroth_AIME_96WELL_CTox_Active: Cytotoxicity Assessment (CTOX) in CCTE's 96-well Estrogen Receptor Transactivation Assay with AIME metabolic competence (metabolism positive), Deisenroth Lab (AID 2284028; active = hit-call score of the fitted dose curve at least 0.9, where 1 is the maximum)
Procedure, shortened: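 Chemicals (0.002–200 uM) were first incubated 2 h with alginate-immobilized phenobarbital/beta-naphthoflavone-induced male rat liver S9; conditioned medium then went onto VM7Luc4E2 cells for 24 h, with viability read by protease-substrate fluorescence, fitted bidirectionally.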

Measured: AC50

Cc1ccc(-c2cc(C(F)(F)F)nn2-c2ccc(S(N)(=O)=O)cc2)cc1
inactive: [2] | [3] | [4] | [5] | [7]
active: [1] 20 µM | [6] 20 µM

C/C=C/c1ccc(OC)cc1
inactive: [1] | [2] | [3] | [4] | [5] | [6] | [7] | [8] | [9]

CN(C)CCCN1c2ccccc2Sc2ccc(Cl)cc21
active: [1] 33.2 µM | [6] 31.5 µM | [7] 32.2 µM | [10] 3.43 µM | [11] 6.1 µM | [12] 5.17 µM | [13] 5.08 µM | [14] 4.33 µM
inactive: [2] | [3] | [4]

CC(C)NCC(O)c1ccc(O)c(O)c1 (configuration not stated)
inactive: [1] | [2] | [3] | [4] | [5] | [6] | [7]
active: [8] 106 µM | [9] 100 µM

CN(C)C(=O)NC1(c2ccccc2)CCN(CCC[C@]2(c3ccc(Cl)c(Cl)c3)CCCN(C(=O)c3ccccc3)C2)CC1
inactive: [2]
active: [1] 7.4 µM | [3] 7.62 µM | [4] 2.99 µM | [5] 0.00118 µM | [6] 8.86 µM | [7] 6.12 µM

CC(C)COC(=O)CCCCC(=O)OCC(C)C
inactive: [1] | [2] | [3] | [4] | [5] | [6] | [7]

O=C(N[C@@H](c1ccccc1)[C@@H]1CCCCN1)c1cccc(C(F)(F)F)c1Cl
active: [1] 5 µM | [3] 5 µM | [4] 5 µM | [5] 1.99 µM | [6] 9.13 µM | [7] 5 µM
inactive: [2]

CCN(CC)CCOc1ccc(C(=C(Cl)c2ccccc2)c2ccccc2)cc1
active: [1] 20 µM
inactive: [2] | [3] | [4] | [5] | [6] | [7]

COC(=O)[C@H]1[C@H]2C[C@@H]3c4[nH]c5cc(OC)ccc5c4CCN3C[C@H]2C[C@@H](OC(=O)c2cc(OC)c(OC)c(OC)c2)[C@@H]1OC
active: [1] 34.3 µM | [2] 0.808 µM | [3] 20 µM | [6] 20 µM | [7] 4.97 µM | [10] 2.8 µM | [11] 5.76 µM | [12] 5.24 µM | [13] 5.23 µM | [14] 3.34 µM
inactive: [4] | [5]

CCCC(=O)O
inactive: [1] | [2] | [3] | [4] | [5] | [6] | [7]

CSc1ccc(Oc2ccc(S(N)(=O)=O)cc2CN(C)C)cc1C
inactive: [2] | [3] | [4] | [5] | [15] | [8] | [16] | [9]
active: [1] 31.8 µM | [6] 31.7 µM | [7] 31.3 µM

S=c1[nH]c2ccccc2s1
inactive: [17]

COc1ccc(OC(F)(F)F)cc1CN[C@H]1CCCN[C@H]1c1ccccc1
inactive: [4] | [5] | [7]
active: [1] 4.59 µM | [2] 2.07 µM | [3] 2.75 µM | [6] 3.09 µM

Cc1ccc(C(C)(C)C)c(O)c1
active: [1] 29.9 µM | [6] 11.8 µM
not listed: [10] | [11] | [12] | [13] | [14] | [17]
inactive: all other assays above

Cc1c(C)c2c(c(C)c1O)CCC(C)(COc1ccc(CC3SC(=O)NC3=O)cc1)O2 (configuration not stated)
active: [1] 32.9 µM | [2] 3.02 µM | [3] 0.517 µM | [6] 29.7 µM | [7] 35.5 µM
inactive: [4] | [5]

CC(N)=O
inactive: [1] | [2] | [3] | [4] | [5] | [6] | [7]

Cc1cc(Cc2ccc(N)c(C)c2)ccc1N
inactive: [2] | [5]
active: [1] 30 µM | [3] 20 µM | [4] 29.9 µM | [6] 26 µM | [7] 20 µM

CCc1cc(C2=C(C(=O)O)N(c3ccccc3C(F)(F)F)S(=O)(=O)c3ccccc32)cc2c1OCO2
inactive: [1] | [2] | [4] | [5] | [6] | [7]

CN(C)C(=O)NC1(c2ccccc2)CCN(CC[C@@]2(c3ccc(F)c(F)c3)CN(C(=O)c3ccccc3)CCO2)CC1
active: [6] 20 µM
inactive: [1] | [2] | [3] | [4] | [5] | [7]

O=C(O)CN(CC(=O)O)CC(=O)O
inactive: [1] | [2] | [3] | [4] | [5] | [6] | [7] | [8]
active: [15] 28.5 µM | [16] 28.8 µM
